# Rows were chosen to be rich in hits. Some 2.1% of all compounds tested hit in one or more screens of this group.
# U2OS ROS induce: raises reactive oxygen species in U2OS cancer cells. U2OS ROS induction, H2DCF-DA fluorescence. ROS induction (% of piperlongumine), % at 10 µM. 2% of 46,000 active. AID 624156; in the data active means ROS induction above about 79%, passing the limit was not always enough; inconclusive means no clear call, values can overlap the other calls;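 further: 0% = DMSO vehicle median and 100% = reference compound median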
# YB-1 expression: YB-1 expression inhibition | U2OS, qRT-PCR YB-1 vs CDIP delta delta Cp, 16 h; stronger effect = higher value; zero = DMSO, each unit about twofold | delta delta Cp (YB-1 minus CDIP) (concentration not given with the values) | 0.37% of 30,000 active | AID 434959;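 active means delta delta Cp rounded down to an integer at or above 3, about 3 SD of DMSO wells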;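 further: higher means less YB-1 transcript or more CDIP transcript relative to DMSO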
# The depositor's hits bear a star; ? = inconclusive; . = not tested or not shown.
SMILES,U2OS ROS induce,YB-1 expression
Cc1ccccc1NS(=O)(=O)c1ccc2[nH]cc(C(=O)N(C)Cc3ccccc3)c(=O)c2c1,8,.
C[C@H]1CN([C@@H](C)CO)C(=O)c2cc(NC(=O)Nc3ccc4c(c3)OCO4)ccc2O[C@H]1CN(C)Cc1ccc(C(F)(F)F)cc1,34,0.32
CCc1ccc(NC(=O)Cn2cc(S(=O)(=O)c3ccccc3)c(=O)c3ccccc32)cc1,35,.
CCOC(=O)c1nnn2c1nc(SCC(N)=O)c1ccccc12,17,-0.1
C[C@@H]1CN([C@H](C)CO)C(=O)Cc2cc(NS(=O)(=O)c3ccccc3)ccc2O[C@H]1CN(C)Cc1ccc(C(F)(F)F)cc1,217*,-0.13
N#CC1=C(N)OC2=C(C(=O)CCC2)C12C(=O)N(CC(N)=O)c1ccccc12 (stereo unspecified),-9,.
CC(=O)Nc1ccc(Nc2ncnc3c2c(-c2ccccc2)cn3-c2cccc(C)c2)cc1,97*,.
C[C@@H]1CN([C@@H](C)CO)C(=O)c2cccc(NC(=O)Nc3ccc(C(F)(F)F)cc3)c2O[C@H]1CN(C)Cc1ccc(C(=O)Nc2ccccc2N)cc1,91*,-0.21
c1ccc(-c2ccc3c(n2)CCc2ccccc2-3)cc1,107*,-0.19
CC(C)n1nnc2c(=O)oc3ccccc3c21,79*,.
CCOC(=O)c1c(-c2ccccc2)oc2ccc(NS(=O)(=O)c3ccc(CC)cc3)cc12,9,.
Cc1nc2c(C(=O)N3CCC4(CC3)OCCO4)c[nH]n2c(=O)c1Cc1ccccc1Cl,-3,.
C[C@@H]1CN([C@H](C)CO)C(=O)c2cccc(NC(=O)c3ccc(-c4nccs4)cc3)c2O[C@@H]1CN(C)Cc1ccc(C(=O)Nc2ccccc2N)cc1,214*,-0.46
CC(C)NC(=O)c1ccc2c(=O)n(Cc3ccco3)c(=S)[nH]c2c1,21,.
COC(=O)c1cc2c(=O)n3ccccc3nc2n(C(C)C)c1=N,-4,.
Cc1ccc(-c2nc(S(=O)(=O)c3ccc(F)cc3)c(NCc3ccco3)o2)cc1,6,.
N#Cc1c(/N=C/N2CCCC2)sc2c1CCCCC2,-7,.
Cc1nn(CC(=O)Nc2ccc(F)cc2)c(C)c1[N+](=O)[O-],4,.
COc1ccc(NC(=O)N(C)C[C@@H]2Oc3ccc(NC(=O)NC(C)C)cc3CC(=O)N([C@H](C)CO)C[C@H]2C)cc1,110*,-0.071
COc1ccc(NC(=O)Nc2ccc3c(c2)CC(=O)N([C@@H](C)CO)C[C@H](C)[C@H](CN(C)S(=O)(=O)c2cn(C)cn2)O3)cc1,-6,-0.18
CC(=O)N/C(=C/c1ccccc1Br)C(=O)NCc1ccc(C)cc1,-5,.
O=C(c1ccccc1)N1Cc2ccccc2[C@H]2OC(c3ccc(OCCCO)cc3)=N[C@@]2(CCS(=O)(=O)c2ccccc2)C1=O,100*,-0.56
CNC[C@@H]1Oc2ccc(NS(=O)(=O)c3c(C)noc3C)cc2CC(=O)N([C@H](C)CO)C[C@@H]1C,-6,-0.052
CC1CCCCN1S(=O)(=O)c1ccc(Cl)cc1 (stereo unspecified),-5,.
CC(=O)Oc1ccccc1OC(C)c1nn(C(C)=O)c2ccccc12 (stereo unspecified),-14,.
SMILES,U2OS ROS induce,YB-1 expression
Nc1nnnn1CC(=O)N(Cc1ccco1)C1(C(=O)Nc2ccccc2)CCCCC1,-2,.
CNC[C@@H]1Oc2ccc(NS(=O)(=O)c3c(C)noc3C)cc2CC(=O)N([C@H](C)CO)C[C@H]1C,99*,0.28
O=C(NCc1ccc(Cl)cc1)c1ccc2c(c1)N(Cc1cccc(F)c1)C(=O)CS2=O (stereo unspecified),-12,.
C=CCN1C(=O)[C@@]2(O[C@@H](CCn3cc(CCO)nn3)[C@H]([Si](C)(C)c3ccc(OC)cc3)[C@H]2C)c2cc(N3CCOC3=O)ccc21,45,0.38
COC(=O)c1cc(O)cc(OC)c1C(=O)c1c(O)cc(C)cc1O,94*,-0.4
COc1ccc2cc(C(C)c3nc4ccccc4[nH]3)ccc2c1 (stereo unspecified),-16,.
COc1cccc(-c2cnc3c(c2)C(=O)N([C@H](C)CO)C[C@H](C)[C@H](CN(C)C(=O)Nc2ccc4c(c2)OCO4)O3)c1,94*,-0.57
CCc1cccc(NC(=O)O[C@H]2[C@H](OC(=O)Nc3ccccc3)[C@@H](OC(=O)Nc3ccccc3)[C@@H](OC)O[C@@H]2CO)c1,55,0.16
CCOC(=O)CSc1nc(N)c2c3c(sc2n1)COC(C)(C)C3,18,.
COc1ccc(CN(C)C[C@@H]2OCCCC[C@@H](C)Oc3ccc(NS(=O)(=O)c4ccc(C)cc4)cc3C(=O)N([C@H](C)CO)C[C@@H]2C)cc1,128*,0.15
Cc1ccc(S(=O)(=O)Nc2ccc3c(c2)C(=O)N([C@H](C)CO)C[C@H](C)[C@H](CN(C)C(=O)c2ccncc2)OCCCC[C@@H](C)O3)cc1,108*,0.22
O=C(CSc1ncnc2c1sc1ccccc12)NC1CCCCC1,36,.
CSc1nnc2c(n1)OC(C)Nc1ccccc1-2 (stereo unspecified),32,-0.34
CC1CCC(C(=O)NC(Cc2c[nH]c3ccccc23)C(=O)NC2CCCCC2C)CC1 (stereo unspecified),-8,.
CCC(Sc1nc2c(cc1C#N)CCCCC2)C(=O)Nc1cc(C)on1 (stereo unspecified),2,.
CCN(CC)c1cnn(-c2ccc(C(F)(F)F)cc2)c(=O)c1Cl,-18,.
C=CCNC(=O)[C@H]1[C@@H]2C(=O)O[C@@H](c3ccccc3)[C@@H](c3ccccc3)N2[C@@H](c2ccccc2OCCO)[C@]12C(=O)Nc1ccc(C#Cc3ccc(OC)cc3)cc12,14,0.019
C[C@@H]1CN([C@@H](C)CO)C(=O)c2cccc(NC(=O)Nc3ccccc3)c2O[C@H]1CN(C)S(C)(=O)=O,91*,0.26
O=C(NCCCc1nc2ccccc2n1CCCOc1ccccc1)c1ccco1,-1,.
CCOC(=O)c1sc2nc(SCc3cccc(Cl)c3)n(Cc3cccs3)c(=O)c2c1C,4,.
C[C@@H]1CN([C@@H](C)CO)C(=O)CCCn2nncc2CO[C@@H]1CN(C)C(=O)Nc1ccc(N2CCCCC2)cc1,83*,-0.14
CCn1cc(CCCC(=O)N2CCc3ccccc32)c2ccccc21,-3,.
C[C@@H]1CN([C@H](C)CO)C(=O)Cc2cc(NS(=O)(=O)c3ccccc3)ccc2O[C@@H]1CN(C)Cc1ccc(C(F)(F)F)cc1,32,-0.12
O=C(NCCOC12CC3CC(CC(C3)C1)C2)c1cc2ccccc2oc1=O,9,.
C[C@H]1CN([C@@H](C)CO)C(=O)c2cc(NC(=O)C3CCCCC3)ccc2O[C@@H]1CN(C)C(=O)Nc1cccc2ccccc12,5,0.016
SMILES,U2OS ROS induce,YB-1 expression
C[C@@H]1O[C@@H](O[C@H]2[C@H](O[C@H]3CC[C@@]4(C)C(CC[C@]5(C)C4CC=C4C6CC(C)(C)CC[C@]6(C(=O)O[C@@H]6O[C@H](CO[C@@H]7O[C@H](CO)[C@@H](O[C@@H]8O[C@@H](C)[C@H](O)[C@@H](O)[C@H]8O)[C@H](O)[C@H]7O)[C@@H](O)[C@H](O)[C@H]6O)CC[C@]45C)[C@]3(C)CO)OC[C@H](O)[C@@H]2O)[C@H](O)[C@H](O)[C@H]1O (stereo partly specified),-12,-0.12
N#CCC(=O)N=Cc1ccc(Cl)cc1Cl,11,-0.081
COc1cc2oc(-c3ccccc3)cc(=O)c2c(OC)c1OC,90*,0.51
O=C(CSc1nc2ccccc2c2nc3ccccc3n12)NCCc1ccccc1,53,.
C[C@@H]1CN([C@H](C)CO)C(=O)c2cccc(NC(=O)C3CCOCC3)c2O[C@H]1CN(C)Cc1ccc(-c2ccccc2)cc1,100*,0.35
CC(C)(C)c1ccc(-c2cc3ccccn3c2)cc1,7,10*
N#CSCC(=O)C12CC3CC(CC(C3)C1)C2,55,-0.69
O=C(NCCC1=CCCCC1)c1ccc(Cn2c(=S)[nH]c3cc4c(cc3c2=O)OCO4)cc1,42,.
C[C@@H]1CCCCO[C@@H](CN(C)C(=O)Nc2cccc3ccccc23)[C@@H](C)CN([C@H](C)CO)C(=O)c2cc(NC(=O)C3CCCCC3)ccc2O1,134*,-0.032
COc1cc(-c2noc(-c3c(-c4ccccc4Cl)noc3C)n2)cc(OC)c1OC,117*,.
C[C@@H]1O[C@@H](O[C@H]2[C@H](O[C@H]3CC[C@@]4(C)C(CC[C@]5(C)C4C=C[C@]46OC[C@@]7(CCC(C)(C)C[C@H]74)[C@@H](O)C[C@]65C)[C@]3(C)CO)O[C@H](CO)[C@@H](O)[C@@H]2O[C@@H]2O[C@H](CO)[C@@H](O[C@@H]3O[C@@H](C)[C@H](O)[C@@H](O)[C@H]3O)[C@H](O)[C@H]2O)[C@H](O)[C@H](O)[C@H]1O (stereo partly specified),-42,3.4*
Cc1noc(C)c1S(=O)(=O)Nc1ccc2c(c1)C(=O)N([C@H](C)CO)C[C@@H](C)[C@@H](CN(C)Cc1ccc(Cl)c(Cl)c1)O2,101*,-0.044
